From PubChem
PABP FP inh: blocks human PABP binding to poly(A) RNA; 290,000 compounds, 1% hits; calls only at 35 µM; fluorescence polarization; P11940;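 also: calls also rest on retests at 20 µM and on dose response follow-up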
PABP1 MLLE inh: inhibitors of microRNA-mediated deadenylation, human PABP1 MLLE binding; P11940; GST-MLLE / FITC-PAM2 fluorescence polarization; inhibition, % at 20 µM; 360,000 compounds, 0.36% hits; in the data active = inhibition above about 35%, passing the limit was not always enough;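 also: plate controls were DMSO wells with GST-MLLE for no effect and wells lacking GST-MLLE protein for full effect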
eIF4E 4G PPI: inhibitors of eIF4E and eIF4G interaction in translation initiation; TR-FRET eIF4E-eIF4GI(517-606) binding, 2 h; inhibition, % at 21.7 µM; AID 782; 220,000 compounds, 0.37% hits;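 active = inhibition above about 30%, limit read from the data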;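 also: 0% = full FRET control wells and 100% = background wells lacking eIF4GI fragment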
PERK inh: inhibitors of human PERK kinase; inhibition, % at 5.6 µM; AID 1416; CHO PERK-DD fusion, SEAP luminescence translation reporter; Q9NZJ5; 220,000 compounds, 0.17% hits;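 active = inhibition above the mean inhibition of all tested compounds plus 3 SD, set separately per screening campaign, cut at about 2.9% in these data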;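 also: PERK kinase domain activated by AP20187 dimerizer at 100 nM; 0% = DMSO with dimerizer and 100% = rapamycin at 8.4 µM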
eIF4H FP inh: inhibitors of RNA binding by human eIF4H; eIF4H fluorescence polarization binding assay; AID 2012; Q15056; 290,000 compounds, 0.94% hits; inhibition, % at 35 µM;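 also: calls also rest on retests at 20 µM and on dose response follow-up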
An asterisk follows results filed as active; [ ] = another dose, or the depositor's remark. Shown are actives, neighbours in structure and some others; about 1.6% of the full set was active somewhere. Unless noted, no rule for the calls is given here.

COc1ccc(OC)c(/C=N/NC(=O)CCc2ccc(O)c(O)c2)c1 was read as PABP FP inh active, PABP1 MLLE inh 6, eIF4E 4G PPI 3, PERK inh 1 and eIF4H FP inh 21*.
`CC(=O)c1ccc(NC(=O)C2CCCNC2=O)cc1` (centres undefined) gave PABP FP inh inactive, PABP1 MLLE inh 40*, eIF4E 4G PPI -4, PERK inh 1 and eIF4H FP inh -1.
O=C(COc1ccc2c3c(c(=O)oc2c1)CCCC3)N1C[C@H]2C[C@@H](C1)c1cccc(=O)n1C2 was read as PABP FP inh inactive, PABP1 MLLE inh 6 and eIF4H FP inh -9.
`CC1CCN(c2ccccc2NC(=S)NC(=O)C(C)(C)C)CC1` gave PABP FP inh inactive, PABP1 MLLE inh 39*, eIF4E 4G PPI -2, PERK inh 1 and eIF4H FP inh -5.
For COc1ccc(N(C(=O)Cn2nnc(-c3ccc(C)o3)n2)C(C(=O)NC2CCCC2)c2ccncc2)cc1 (centres undefined) the results were PABP FP inh inactive, PABP1 MLLE inh -18 and eIF4H FP inh -11.
For CCSCc1nnc(SCC(=O)Nc2ccc(OC)cc2)n1C the results were PABP FP inh inactive, PABP1 MLLE inh -85, eIF4E 4G PPI 5, PERK inh 1 and eIF4H FP inh 8.
Screening CCOc1cc2[nH]c(=S)n(Cc3ccc(C(=O)O)cc3)c(=O)c2cc1OCC returned PABP FP inh inactive, PABP1 MLLE inh -86 and eIF4H FP inh 0.
For COc1ccc(NC(=O)CCN2CC(C)OC(C)C2)c(OC)c1 (centres undefined) the results were PABP FP inh inactive, PABP1 MLLE inh 10, eIF4E 4G PPI 3, PERK inh 0 and eIF4H FP inh -6.
Screening O=C(NNC(=O)C1CCCN(S(=O)(=O)c2ccc3ccccc3c2)C1)C1CC1 (centres undefined) returned PABP FP inh inactive, PABP1 MLLE inh -10, eIF4E 4G PPI -4, PERK inh 4.3* and eIF4H FP inh -8.
Cc1ccc(-c2cc(-c3ccc(Cl)cc3)c(C#N)c(N)n2)o1 was read as PABP FP inh inactive, PABP1 MLLE inh -9, eIF4E 4G PPI 72*[fluorescence artefact?], PERK inh 0 and eIF4H FP inh 91.
`CCOc1ccccc1N1CC(C(=O)NCCOc2ccccc2OC)CC1=O` (centres undefined) gave PABP FP inh inactive, PABP1 MLLE inh 2 and eIF4H FP inh 4.
`CCCCC(=O)Nc1ccc(NC(=S)NC(=O)CC(C)C)cc1OC` gave PABP FP inh active, PABP1 MLLE inh 16, eIF4E 4G PPI 16, PERK inh 1 and eIF4H FP inh active.
Cc1ccc(S(=O)(=O)Cc2ccc(C(=O)N3CCc4ccccc4C3)o2)cc1 was read as PABP FP inh active, PABP1 MLLE inh 7, eIF4E 4G PPI 12, PERK inh 0 and eIF4H FP inh 90*.
For CCN(CC)c1ccc(C=NCCc2ccc(S(N)(=O)=O)cc2)cc1 the results were PABP FP inh inactive, PABP1 MLLE inh -2, eIF4E 4G PPI 0, PERK inh 0 and eIF4H FP inh -2.
For Cc1cc(=O)oc2cc(NC(=O)COc3cccc(C(F)(F)F)c3)ccc12 the results were PABP1 MLLE inh -21.
Screening CC(C)Oc1cccc(C(=O)C2CCCN(Cc3ccc(Oc4ncccn4)cc3)C2)c1 (centres undefined) returned PABP FP inh inactive, PABP1 MLLE inh 0, eIF4E 4G PPI 3, PERK inh 0 and eIF4H FP inh -10.
CN(CC(=O)Nc1ccc(F)cc1)C(=O)COC(=O)c1cc(Br)c(Br)s1 was read as PABP1 MLLE inh -17.
N#CCSc1ncnc2sc3c(c12)CCC3 was read as PABP FP inh inactive, PABP1 MLLE inh -21, eIF4E 4G PPI -11, PERK inh 1 and eIF4H FP inh 7.
`Cc1ccc([N+](=O)[O-])cc1NC(=S)NC(=O)c1ccco1` gave PABP FP inh inactive, PABP1 MLLE inh 14, eIF4E 4G PPI 3, PERK inh 1 and eIF4H FP inh -1.
`COc1ccc(OC)c(N2C(=O)[C@@H]3C(c4ccccc4Cl)=NO[C@@H]3C2=O)c1` gave PABP FP inh active, PABP1 MLLE inh -8, eIF4E 4G PPI 17, PERK inh 1 and eIF4H FP inh 81*.
O=C(CN1CCCCCC1)Nc1cc([N+](=O)[O-])ccc1Cl was read as PABP FP inh inactive, PABP1 MLLE inh 9 and eIF4H FP inh 1.
For CC(C)(C)NC(=O)CSc1nccn1Cc1ccccc1 the results were PABP FP inh active, PABP1 MLLE inh -65, eIF4E 4G PPI -2, PERK inh 1 and eIF4H FP inh 68*.
For OC[C@@H]1CN(Cc2cccs2)C[C@H](n2cnc3c(NC4CCC4)ncnc32)O1 the results were PABP1 MLLE inh 4.
Cc1ccccc1/C=N/Nc1nc2ccccc2[nH]1 was read as PABP FP inh inactive, PABP1 MLLE inh -84, eIF4E 4G PPI 0, PERK inh -1 and eIF4H FP inh -1.
For Cc1cccc(C)c1NC(=O)CN(C)C(=O)Cc1cccc(C(F)(F)F)c1 the results were PABP FP inh inactive, PABP1 MLLE inh -13 and eIF4H FP inh -8.
COc1cc(/C=N\Nc2ccc([N+](=O)[O-])cc2)ccc1OCC(=O)Nc1ccc(C)c(C)c1 was read as PABP FP inh active, PABP1 MLLE inh 7, eIF4E 4G PPI -11, PERK inh 1 and eIF4H FP inh inconclusive.
For Cc1ccc(Oc2c(C(N)=O)cc([N+](=O)[O-])cc2[N+](=O)[O-])cc1 the results were PABP FP inh inactive, PABP1 MLLE inh 21, eIF4E 4G PPI 40*[fluorescence artefact?], PERK inh 1 and eIF4H FP inh -8.
Screening Nc1ccc(C(CC(=O)O)n2cccc2)cc1 (centres undefined) returned PABP FP inh active, PABP1 MLLE inh 13, eIF4E 4G PPI -1, PERK inh 0 and eIF4H FP inh 67*.
Cc1cccc(NCCC#N)c1 was read as PABP FP inh active, PABP1 MLLE inh -7, eIF4E 4G PPI 4, PERK inh 1 and eIF4H FP inh 79.
O=C(CSc1nc(O)c(Cc2ccccc2)c(=O)[nH]1)Nc1ccccc1 was read as PABP FP inh inactive, PABP1 MLLE inh 43*, eIF4E 4G PPI -1, PERK inh 1 and eIF4H FP inh 1.
`O=C(CN1CCN(C(=O)C2COc3ccccc3O2)CC1)Nc1ccc(F)cc1` (centres undefined) gave PABP FP inh inactive, PABP1 MLLE inh -5, eIF4E 4G PPI 4, PERK inh 2 and eIF4H FP inh 7.
For CSc1ncc(-c2ccc(Cl)cc2)[nH]1 the results were PABP FP inh inactive, PABP1 MLLE inh -4, eIF4E 4G PPI -2, PERK inh 1 and eIF4H FP inh -1.
Screening N#Cc1c(N)n(-c2ccc(C(=O)O)cc2)c2nc3ccccc3nc12 returned PABP FP inh inactive, PABP1 MLLE inh -43, eIF4E 4G PPI -6, PERK inh 1 and eIF4H FP inh 80*.
Cc1ccc(OCc2nc(-c3ccccn3)n[nH]2)cc1 was read as PABP FP inh inactive, PABP1 MLLE inh -8, eIF4E 4G PPI 34*[fluorescence artefact?], PERK inh 0 and eIF4H FP inh 2.
For Cc1nn(CC(=O)N2CCc3ccccc3C2)c(C)c1Cl the results were PABP FP inh inactive, PABP1 MLLE inh -3 and eIF4H FP inh 6.
`COc1ccc(NC(=O)N(C)C[C@H]2Oc3ccc(NS(=O)(=O)c4cccs4)cc3C(=O)N([C@@H](C)CO)C[C@@H]2C)cc1` gave PABP1 MLLE inh -7.
`CC(=O)Nc1ccnc(-c2cccnc2)n1` gave PABP FP inh inactive, PABP1 MLLE inh -9, eIF4E 4G PPI 86*, PERK inh 1 and eIF4H FP inh -10.
Cc1cc2cc(C(c3nnnn3Cc3ccco3)N3CCc4ccccc4C3)c(=O)[nH]c2cc1C (centres undefined) was read as PABP FP inh active, PABP1 MLLE inh 1, PERK inh 0 and eIF4H FP inh 63*.
